Values joined by “and” are separate entries in the source; they are usually repeats but may differ in a detail not shown here. Equal values may be shown once. About 83,000 compounds went through this panel and 20% of them were active in at least one assay; those are over-represented in the sample as a whole.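 Single-dose data. Exposure time 48 hours. Values below 10 considered active.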 Active and inactive are the calls of the source.
Legend:
Experiment in all cases: NCI-60 one-dose screen, 48 h (100 = growth as untreated, 0 = no growth, -100 = all killed)
Conditions in all cases: 10 µM
NCI-H23 lung = tested on: NCI-H23 lung
NCI-H522 lung = tested on: NCI-H522 lung
MDA-MB-231 breast = tested on: MDA-MB-231 breast
M14 melanoma = tested on: M14 melanoma
SK-MEL-5 melanoma = tested on: SK-MEL-5 melanoma
UACC-62 melanoma = tested on: UACC-62 melanoma
LOX IMVI melanoma = tested on: LOX IMVI melanoma
CCRF-CEM leukemia = tested on: CCRF-CEM leukemia
SR leukemia = tested on: SR leukemia
OVCAR-8 ovarian = tested on: OVCAR-8 ovarian
OVCAR-5 ovarian = tested on: OVCAR-5 ovarian
SK-OV-3 ovarian = tested on: SK-OV-3 ovarian
IGROV1 ovarian = tested on: IGROV1 ovarian
HS 578T breast = tested on: HS 578T breast
NCI/ADR-RES ovarian = tested on: NCI/ADR-RES ovarian
T-47D breast = tested on: T-47D breast
SW-620 colon = tested on: SW-620 colon
MCF7 breast = tested on: MCF7 breast
HCT-116 colon = tested on: HCT-116 colon
KM12 colon = tested on: KM12 colon

Measured: growth

CCCCCCCCCC(=O)N[C@@](C)(CC)C(=O)N1CCC[C@H]1C(=O)N[C@@H](CC(C)C)C(=O)N[C@@](C)(CC)C(=O)N[C@@H](CCC(N)=O)C(=O)N[C@H](CCC(N)=O)C(=O)NC(C)(C)C(=O)NC(C)(C)C(=O)N[C@@H](CCC(N)=O)C(=O)N[C@H](CC(C)C)C(=O)N[C@H](CO)CC(C)C
active: NCI-H23 lung -78.3% and -84.7% | NCI-H522 lung -84% and -82.6% | MDA-MB-231 breast -92.2% and -98.5% | M14 melanoma -80.7% and -65.5% | SK-MEL-5 melanoma -94.2% and -97.9% | UACC-62 melanoma -90.6% and -99.6% | LOX IMVI melanoma -87.8% and -92.7% | CCRF-CEM leukemia -38.9% and -40.9% | OVCAR-8 ovarian -74.1% and -63.2% | OVCAR-5 ovarian -98.7% and -100% | SK-OV-3 ovarian -77.5% and -56.9% | IGROV1 ovarian -84.9% and -85.5% | HS 578T breast -70.1% and -58.6% | NCI/ADR-RES ovarian -82.9% and -77% | T-47D breast -6.91% and -59.3% | SW-620 colon -79.7% and -77.5% | MCF7 breast -76.7% and -77.6% | HCT-116 colon -66.1% and -29% | KM12 colon -90.6% and -93.5%
-31.3% (active) and 16.2% (inactive): SR leukemia

CC(=O)O[C@@H]1C[C@H]2O[C@@H]3C=C(C)CC[C@]3(C)[C@]1(C)[C@]21CO1
inactive: OVCAR-5 ovarian 84.3% | SK-OV-3 ovarian 18.1% | IGROV1 ovarian 22.8% | HS 578T breast 22.7% | NCI/ADR-RES ovarian 14.6% | KM12 colon 27.4%
active: NCI-H23 lung 7.96% | NCI-H522 lung 2.05% | MDA-MB-231 breast 4.27% | M14 melanoma -45.9% | SK-MEL-5 melanoma -50.9% | UACC-62 melanoma 2.75% | LOX IMVI melanoma -41.5% | CCRF-CEM leukemia -3.18% | SR leukemia 0.874% | OVCAR-8 ovarian 8.44% | T-47D breast -2.72% | SW-620 colon 7.09% | MCF7 breast 3.89% | HCT-116 colon 0.731%

CC1=C2C(=C[C@@](C)(C=O)[C@@H]2O)C(=O)[C@](C)(O)C12CC2
active: NCI-H23 lung -24% | M14 melanoma 2% | SK-MEL-5 melanoma -79.5% | UACC-62 melanoma -48.5% | LOX IMVI melanoma 2.16% | OVCAR-5 ovarian 6.05% | IGROV1 ovarian 9.24% | NCI/ADR-RES ovarian 1.41% | MCF7 breast 3.05% | HCT-116 colon 6.13%
inactive: NCI-H522 lung 12.9% | MDA-MB-231 breast 14% | CCRF-CEM leukemia 22.6% | SR leukemia 14.5% | OVCAR-8 ovarian 14.1% | SK-OV-3 ovarian 11.1% | HS 578T breast 33.5% | T-47D breast 11.7% | SW-620 colon 10.1% | KM12 colon 27.4%

CN1C(=O)[C@]23SSC1(C)C(=O)N2[C@H]1Nc2ccccc2C1([C@@]12c4ccccc4N[C@@H]1N1C(=O)C4(C)SS[C@]1(C(=O)N4C)[C@H]2O)[C@@H]3O (stereo not given in full)
active: NCI-H23 lung -66.4% | NCI-H522 lung -84.4% | MDA-MB-231 breast -52.1% | M14 melanoma -90% | SK-MEL-5 melanoma -99% | UACC-62 melanoma -79.2% | LOX IMVI melanoma -89.9% | CCRF-CEM leukemia 1.4% | SR leukemia 0.169% | OVCAR-8 ovarian -76.1% | OVCAR-5 ovarian -66.2% | SK-OV-3 ovarian -98.8% | IGROV1 ovarian -71.7% | HS 578T breast -49.4% | NCI/ADR-RES ovarian -19.4% | T-47D breast -81.3% | SW-620 colon -88.2% | MCF7 breast -77.4% | HCT-116 colon -99.5% | KM12 colon -94.4%

C/C=C/CC(C)C(O)[C@H](NC(=O)[C@@H]1CCCN1C(=O)C(C)(C)NC(=O)CCCCCCC)C(=O)N[C@@](C)(CC)C(=O)N[C@@H](CCC(N)=O)C(=O)N[C@H](CCC(N)=O)C(=O)NC(C)(C)C(=O)NC(C)(C)C(=O)N[C@@H](CCC(N)=O)C(=O)N[C@H](CC(C)C)C(=O)N[C@H](CO)CC(C)C (stereo not given in full)
92.9% (inactive) and 0.907% (active): SR leukemia
102% (inactive) and 7.2% (active): T-47D breast
103% (inactive) and -23.3% (active): CCRF-CEM leukemia
119% (inactive) and -53% (active): KM12 colon
108% (inactive) and -6.87% (active): MDA-MB-231 breast
103% (inactive) and -8.57% (active): NCI-H522 lung
inactive: NCI-H23 lung 16.4% | M14 melanoma 103% and 25.1% | UACC-62 melanoma 103% and 19.2% | LOX IMVI melanoma 33.2% | OVCAR-8 ovarian 106% and 24.6% | OVCAR-5 ovarian 114% and 40% | SK-OV-3 ovarian 101% and 52.6% | IGROV1 ovarian 113% and 46.4% | NCI/ADR-RES ovarian 106% and 48.9% | SW-620 colon 103% and 31.6% | HCT-116 colon 108% and 25.3%
93.3% (inactive) and 4.76% (active): MCF7 breast
110% (inactive) and -10.8% (active): HS 578T breast
100% (inactive) and -65.7% (active): SK-MEL-5 melanoma

— PubChem BioAssay (NCI)
